PubChem BioAssay (NCI)
This is part of a sample that, as a whole, favours compounds with a hit. Of some 83,000 tested, about 20% had one in any assay.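 Treatment: one concentration, 48 hours, 96-well format. Scoring: percent growth, with anything below 10 considered active.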 A number with no mark means an inactive call. The source made the active and inactive calls.

Experiments:
Assay in all cases: NCI-60 one-dose screen, 48 h (100 = growth as untreated, 0 = no growth, -100 = all killed)
Conditions in all cases: 10 µM unless noted
SR leukemia = system: SR leukemia
RPMI-8226 leukemia = system: RPMI-8226 leukemia
OVCAR-8 ovarian = system: OVCAR-8 ovarian
OVCAR-5 ovarian = system: OVCAR-5 ovarian
OVCAR-4 ovarian = system: OVCAR-4 ovarian
SK-OV-3 ovarian = system: SK-OV-3 ovarian
IGROV1 ovarian = system: IGROV1 ovarian
OVCAR-3 ovarian = system: OVCAR-3 ovarian
HS 578T breast = system: HS 578T breast
NCI/ADR-RES ovarian = system: NCI/ADR-RES ovarian

Row | SMILES | growth (SR leukemia) | growth (RPMI-8226 leukemia) | growth (OVCAR-8 ovarian) | growth (OVCAR-5 ovarian) | growth (OVCAR-4 ovarian) | growth (SK-OV-3 ovarian) | growth (IGROV1 ovarian) | growth (OVCAR-3 ovarian) | growth (HS 578T breast) | growth (NCI/ADR-RES ovarian)
1 | Cn1ccnc1C(=O)C(=O)Nc1ccc(CC(=O)Nc2ccccc2)cc1 | 106% | 107% | 109% | 101% | 110% | 115% | 103% | 108% | 101% | 103%
2 | O=C(Cn1c(=O)sc2ccccc21)NNS(=O)(=O)c1ccccc1[N+](=O)[O-] | 96% | 98.4% | 99.4% | 100% | 117% | 103% | 102% | 99.3% | 103% | 103%
3 | N=C(N)c1ccc(-c2ccc(-c3cc(Cl)cc(Cl)c3)o2)o1 | -50% (active) | -33.6% (active) | -41.7% (active) | -72.2% (active) | -76.3% (active) | -59% (active) | -52.5% (active) | -87.9% (active) | 64.8% | -38.5% (active)
4 | COC(=O)c1c2c(c(C)[n+]([O-])c1C)C(=O)C=C(NCc1ccc(OC)cc1)C2=O | -0.642% (active) | -16.5% (active) | 1.17% (active) | -54.6% (active) | -98.5% (active) | 8.27% (active) | -61.5% (active) | -40.5% (active) | -10.2% (active) | -7.81% (active)
5 | CCCCCCCCCCCCCCCC(N)c1ccccc1 (stereo not given) | -26.1% (active) | -27.9% (active) | -26.3% (active) | 79.7% | -15.8% (active) | 77.1% | -46.6% (active) | -70.2% (active) | 60.6% | -31.1% (active)
6 | O=C1c2cccnc2C(=O)c2c1c(C(=O)NCCn1ccnc1)c1ccccn21 | 7.94% (active) | 55.8% | 4.37% (active) | 92.1% | -47.6% (active) | 48.4% | 26.3% | 3.37% (active) | 65.6% | 75.3%
7 | CCS/C(Nc1ccccc1)=C(\C#N)C(=O)N/N=C/c1ccc(Cl)cc1Cl | 19.5% | 9.68% (active) | 28.6% | 72.5% | 56.5% | 15.5% | 49.1% | 1.46% (active) | -6.44% (active) | 10.8%
8 | Cc1ccc(-c2nc(N3CCNCC3)c3oc(-c4ccccc4)nc3n2)cc1 | -44% (active) | -54.7% (active) | -66.4% (active) | 14.7% | -51.6% (active) | 87.4% | -68% (active) | -89.5% (active) | -7.69% (active) | -23.1% (active)
9 | O=C(c1ccc(Cl)cc1)N1CCN(c2ccnc3cc(Cl)ccc23)CC1 | 122% | 75.9% | 87.3% | 93% | 70.7% | 93.6% | 92.9% | 100% | 99.3% | 87.7%
10 | CN1CCN(c2ccc(NC(=O)c3cncnc3Nc3ccc(OCc4ccccn4)c(Cl)c3)cc2)CC1 | 4.59% (active) | 23.3% | 15.2% | 46.4% | 61.8% | 99.4% | 79.4% | 70.6% | 67.4% | 70.5%
11 | CC(C)CCC[C@@H](C)[C@H]1CC[C@H]2[C@@H]3CC=C4C[C@@H](C(C(=O)O)C(=O)O)CC[C@]4(C)[C@H]3CC[C@]12C | -39.7% (active) | -26.9% (active) | -19.8% (active) | 45.2% | 0.439% (active) | -5.5% (active) | -35.5% (active) | -73.5% (active) | -12.7% (active) | -1.29% (active)
12 | C[C@@H]1CCC[C@H]1CC(N)C(=O)O (stereo not given in full) | 108% | 103% | 106% | 105% | 105% | 113% | 114% | 117% | 103% | 104%
13 | COc1ccc(-c2nnc3n(C)c(=O)c4ccccc4n23)cc1N | 21.7% | 20% | 33.6% | 45.2% | 59.3% | 22% | 51.9% | 6.12% (active) | 32% | 22.8%
14 | O=C(c1ccc(-c2nc(CSc3nc4ccccc4s3)no2)cc1)N1CCSCC1 | 43% | 47.2% | 43% | 117% | 69.5% | 72.6% | 77.6% | 78.8% | 106% | 52.7%
